Screening results deposited in PubChem by several laboratories.
Compounds with a hit are over-represented: about 3.8% of the library has one in this group of screens.
Shn3 inh set2: reduction of Shn3 3'UTR firefly luciferase signal, primary screen, Schnurri-3 inhibitor project, cell-based, Clone20 osteoblasts, set 2. Clone20 osteoblast Shn3 3'UTR firefly luciferase, 24 h. inhibition, % at 12.5 µM. 360,000 tested, 0.52% active. AID 588674, 2011;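 active = mean inhibition of at least 75% with every replicate also reaching 75%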;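 also: 0% = median of neutral control wells and 100% = pilot-screen positive control compound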
Gli-Sufu block: Gli-Sufu pathway antagonists, primary screen, luciferase luminescence, Sufu-KO-LIGHT cells, uHTS | Sufu-KO-LIGHT fibroblasts, Gli luciferase reporter luminescence | inhibition, % at 5 µM | 340,000 tested, 0.74% active | AID 588413, 2011;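 active = inhibition above about 55%, limit read from the data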;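 also: 0% = DMSO-treated cells and 100% = wells with medium but no cells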
697 NFkB inh: inhibitors of PMA/ionomycin-induced NF-kB reporter, 697 cells, primary screen, B-cell NF-kB inhibitor project, cell-based, luminescence, uHTS; 697 B-cell NF-kB luciferase reporter, 16 h; inhibition, % at 4 µM; 330,000 tested, 0.33% active; AID 435022, 2010; in the data active = inhibition above about 35%
Mdm2-MdmX inh: inhibitors of human Mdm2-MdmX association, primary screen, cell-based, luminescence, split luciferase, SaOS-2, uHTS; SaOS-2 split-luciferase Mdm2/MdmX complementation; Protein Mdm4 (Homo sapiens) + E3 ubiquitin-protein ligase Mdm2 (Homo sapiens), …; inhibition, % at 8 µM; 330,000 tested, 3% active;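 active = inhibition of at least 50% at 8 µM in the primary screen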
Jurkat NFkB inh: inhibitors of induced NF-kB luciferase reporter, primary screen, TCR NF-kB activation inhibitor project, cell-based, luminescence, uHTS | Jurkat, PMA/ionomycin-induced NF-kB luciferase reporter | inhibition, % at 4 µM | 330,000 tested, 0.53% active | AID 435003, 2010; in the data active = inhibition above about 50%
Mdm2 MdmX conf: Mdm2-MdmX complex disruptors, retested hits, confirmation, luminescence, single concentration | shares compounds with Mdm2-MdmX inh | Mdm2-MdmX binding, luminescent assay | inhibition, % at 8 µM | 10,000 tested, 55% active | AID 489028, 2010; in the data active = inhibition above about 40%
FLuc counter: full-length luciferase signal inhibition, confirmation, counter-screen for Mdm2/MdmX interaction inhibitor project, cell-based, single concentration, SaOS-2; SaOS-2 full-length luciferase counterscreen, luminescence; 6,200 tested, 77% active; shares compounds with Mdm2-MdmX inh; inhibition, % at 8 µM;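 active = mean inhibition at 8 µM reaching about 37%, which flags the compound as non-specific, limit read from the data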;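 also: p53-null SaOS-2 cells with luciferase driven by a doxycycline-inducible promoter; compound on cells about two nights before reading with doxycycline added after day one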
The depositor's hits bear a star; . = no result given; ! = not active in a repeat.

SMILES	Shn3 inh set2	Gli-Sufu block	697 NFkB inh	Mdm2-MdmX inh	Jurkat NFkB inh	Mdm2 MdmX conf	FLuc counter
CCCN(CCC)CCNC(=O)C1CCN(Cc2nc(-c3ccc(Cl)cc3)oc2C)CC1	-7.9	15.1	19.0	87.8*	6.2	79.3*	30.3
COc1ccccc1C(=O)NCCOc1ccc(C(C)(C)C)cc1	19.3	-5.0	-7.0	15.4	20.8	.	.
Cc1nnc(NC(=O)C2CCN(S(=O)(=O)c3ccc(F)c(Cl)c3)CC2)o1	-4.3	-15.3	-5.4	7.2	-2.4	.	.
CCOc1cc(CNCCCN2CCOCC2)cc(Br)c1OCc1ccccc1Cl	85.6*	33.7	-5.4	91.9*	19.5	33.5	52.2*
COCC1CCCCN1C(=O)c1ccc(OC)c(OC2CCN(C(C)C)CC2)c1 (centres undefined)	-26.5	8.7	-17.2	-24.7	-26.5	.	.
Cc1ccc(CC2SC(N)=NC2=O)cc1 (centres undefined)	-9.7	-0.8	7.8	11.7	-14.3	.	.
COc1cc(OC)c2c(-c3ccccc3)cc(=O)oc2c1C(CCN1CCOCC1)c1ccc(N(C)C)cc1 (centres undefined)	-8.6	-8.7	-17.3	11.5	.	.	.
CNC(=O)c1nnsc1S(=O)(=O)c1ccc(Cl)cc1	98.5*	13.8	28.2	95.9*	17.7	100.2*	51.2*
N/C(=N\OC(=O)c1cccc2ccccc12)c1cccnc1	-27.3	-34.4	-57.2	48.1	-51.1	.	.
CCOc1ccc(Oc2c(/C=N/NC(=O)COc3ccccc3OC)c(C)nn2-c2ccccc2)cc1	18.7	37.5	-11.8	55.9*	4.4	0.8	.
O=C(Nc1ccc(F)cc1)c1nn(-c2ccccc2)c(=O)cc1Cl	34.4	28.8	.	.	.	.	.
CCc1ccccc1NC(=O)c1ccc(CN2CCC(Cc3ccccc3)CC2)cc1	27.0	-6.3	-18.3	51.2*	17.2	36.4	75.9*
CCOC(=O)c1c(NC(=O)CSc2nnc(-c3c[nH]c4ccccc34)n2C)sc2c1CCCC2	7.6	2.8	-23.1	60.9*	14.2	15.1	.
CC(C)C[C@H](NC(=O)c1nc[nH]c1C(=O)NC(c1ccccc1)c1ccccc1)C(=O)OCc1ccccc1	19.9	-7.3	13.8	51.3*	24.2	11.2	.
O=C(NC1CC1)C1CCN(S(=O)(=O)c2ccc(Cl)c([N+](=O)[O-])c2)CC1	0.1	-0.6	14.9	96.9*	0.7	74.6*	58.4*
Cc1ccc2nc(N(CCCN(C)C)C(=O)c3ccc(S(=O)(=O)N4CCc5ccccc5C4)cc3)sc2c1	24.8	12.3	3.7	100.4*	9.9	52.1*	13.8
CC[C@@H](C)[C@H](CN[C@H](CNC)C(C)C)NC[C@@H](C)c1ccc(CC(C)C)cc1	67.2	10.8	10.4	98.2*	0.2	100.0*	52.3*
CC(C)CNC(=O)CSc1nc2nn(-c3ccccc3)c(=O)c-2c2n1CCCCC2	2.0	10.6	17.0	-8.9	-4.6	.	.
CCCn1c(C(C)Nc2nc(-c3ccc(Cl)c([N+](=O)[O-])c3)cs2)nc2cc(Cl)c(N3CCCCC3)cc21 (centres undefined)	14.1	-2.1	8.4	61.4*	14.3	21.1	.
Cc1ccccc1-n1c(SCC(=O)NC(N)=O)nc2sc(-c3ccccc3)cc2c1=O	12.1	21.0	-18.2	12.3	-5.8	.	.
Cc1cc(Cl)ccc1-c1nc(NC(C)C)nc2ccsc12	7.1	.	.	.	.	.	.
C#C[C@]1(OC(C)=O)CCC2C3CCC4=CC(=O)CC[C@@H]4C3CC[C@@]21C (some centres undefined)	-21.4	5.5	-2.2	23.4	-0.7	.	.
CN(C)c1ccc(C(=O)OCC(=O)Nc2ccc(S(N)(=O)=O)cc2)cc1	11.6	-5.8	13.0	52.9*	2.8	-11.9	.
COc1ccc(C[C@H]2CN3C(=NC[C@@H]3Cc3ccccc3)N2C[C@H](C)NC(=O)CCC2CCCCC2)cc1	.	.	8.5	67.6*	35.2	47.7*	71.7*
Cc1ccccc1Nc1nnc(SCC(=O)NC(=O)Nc2ccc3c(c2)OCCO3)s1	.	.	-34.1	33.3	-8.9	.	.
SMILES	Shn3 inh set2	Gli-Sufu block	697 NFkB inh	Mdm2-MdmX inh	Jurkat NFkB inh	Mdm2 MdmX conf	FLuc counter
NC(=O)[C@@H]1CC2(CC(c3cccc(NC(=O)CC(c4ccccc4)c4ccccc4)c3)=NO2)CN1C(=O)COc1ccc(Cl)cc1 (some centres undefined)	28.0	9.3	0.7	73.3*	22.7	42.3*	80.2*
COc1c(O[C@@H]2O[C@H](CO)[C@@H](O)[C@H](O)[C@H]2O)cc2c(c1OC)-c1ccc(SC)c(=O)cc1C(NC(C)=O)CC2 (some centres undefined)	-1.6	2.7	20.3	-5.0	4.4	.	.
O=C(CSc1nc2cc(Cl)ccc2s1)NC1CCCc2ccccc21 (centres undefined)	-1.3	-9.3	11.9	0.4	-0.6	.	.
O=C1N(c2ccccc2C(F)(F)F)O[C@@]1(c1ccccc1)C1CCCCC1	-7.2	11.0	21.0	87.5*	18.3	50.2*	52.0*
COC(=O)N/N=C/c1cn(CCOc2ccccc2OC)c2ccccc12	22.5	6.0	11.4	21.5	4.1	.	.
CC(C)n1c(=O)c2ccccc2n1Cc1cn(Cc2ccccc2)nn1	-2.7	.	.	.	.	.	.
N#CCCn1cc(C(N)=O)c(-c2ccc3ccccc3c2)n1	-1.4	25.4	-16.4	-17.6	-6.7	.	.
CCCN(Cc1nc2cc(Cl)ccc2c(=O)[nH]1)C(=O)c1ccc(S(=O)(=O)N2CCCC2)cc1	4.1	-5.2	21.0	16.0	-3.7	.	.
CNc1ncnc2c1ncn2[C@H]1CN(Cc2ccncc2)C[C@@H](CO)O1	-25.6	.	.	.	.	.	.
Cc1cccc2c1-c1sc(C(=O)Nc3ccccc3N3CCN(C)CC3)cc1CO2	3.6	5.0	10.9	64.9*	1.7	37.7	68.2*
Cc1ccc(C(O)(C(=O)NNc2ccc3ccccc3n2)c2ccc(C)cc2)cc1	-25.1	-9.5	10.1	51.2*!	17.1	26.9	.
C/C(=N\NC(=O)c1ccccc1OCc1ccc(F)cc1)c1ccccn1	93.2*	46.8	-79.7	93.0*	37.1	52.8*	44.8*
Cc1nc([N+](=O)[O-])c(Sc2nc3ccccc3n2C)n1Cc1ccccc1	-0.4	6.5	-11.2	51.3*	-3.6	27.4	.
CC1CCC(NC(=O)COC(=O)c2ccco2)CC1 (centres undefined)	-6.6	5.5	5.3	3.7	-11.5	.	.
Cc1ccc2nc3sc(C(=O)N4CCOCC4)c(N)c3cc2c1	52.0	6.2	13.1	58.7*	-6.0	60.8*	103.4*
C=CC(=O)Nc1ccc(N(C)c2ccnc(Nc3ccc(N4CCN(C)CC4)cc3)n2)cc1	46.7	25.4	-8.5	92.5*	4.4	62.6*	16.0
